# High-throughput results (PubChem)
# Rows were chosen to be rich in hits. Some 3.6% of all compounds tested hit in one or more screens of this group.
# mHTT CaM bind: mutant huntingtin-calmodulin interaction inhibitors – biochemical, AlphaScreen, primary screen; P42858; AlphaScreen His-mHTT/GST-CaM binding, luminescence; inhibition, % at 15 µM; hit rate 3.6% among 190,000; AID 1671202, 2021;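 note: 0% = both proteins with DMSO and 100% = one protein alone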
# Pf apPOL block: Pf-apPOL inhibitors, biochemical, fluorescence; Recombinant Pf-apPOL, molecular beacon fluorescence, 1.5 h; hit rate 0.25% among 210,000; inhibition, % at 10 µM
# An asterisk follows results filed as active; nt = no result given. Cut-off read from the data, not from the text of the source: active = inhibition above about 50%; inactive = the rest.
SMILES,mHTT CaM bind,Pf apPOL block
Cc1ccc(-n2cnc(C(=O)NC(C)C)n2)cc1,4.8,-1.6
COc1ccc(-c2c3c(=O)n(C)c(=O)n(C)c3cn2Cc2ccccc2)cc1,25.0,24.5
CCN(CC)c1ccc(/C=C2\N=C(SC)SC2=O)cc1,64.0*,-5.0
O=C(Cn1cc(OCc2ccccc2F)c(=O)cc1CO)NCc1ccc2c(c1)OCO2,-2.1,-3.6
CCN(CC)S(=O)(=O)c1ccc(C(=O)Nc2nnc(-c3cccs3)o2)cc1,27.0,-0.3
CC1(C)CC(=O)C2=C(C1)NC1=C(C(=O)c3ccccc31)C2c1cc([N+](=O)[O-])ccc1O (centres undefined),63.0*,4.2
O=C(CN(c1ccc(Cl)c(C(F)(F)F)c1)S(=O)(=O)c1ccccc1)Nc1cccnc1,35.0,7.4
O=C(Nc1ccc2c(c1)CCCN2C(=O)C1CC1)c1cc(Br)ccc1Cl,-7.8,-4.2
O=[N+]([O-])c1ccc(SCc2ccco2)c2cccnc12,100.0*,-5.9
O=C(Nc1ccc2c(c1)CCC2)c1ccnc(N2CCNC(c3ccccc3)C2)c1 (centres undefined),81.6*,-4.4
CCCC(=O)NC1CCN(c2nc3c(s2)c(C)nn3-c2ccc(F)cc2)CC1,2.3,-4.8
COc1ccc(-n2nc(C(=O)N3CCC(C)CC3)c3ccccc3c2=O)c(OC)c1,0.0,51.4*
CS(=O)(=O)c1cccc(C(=O)Nc2nnc(-c3ccno3)o2)c1,94.7*,44.9
N#CC1=C(N)SC(N)=C(C#N)C1c1ccc([N+](=O)[O-])s1,67.0*,nt
COc1cc(C2CC(=O)Oc3c(C(CCN4CCCC(C)C4)c4ccc(N(C)C)cc4)c(OC)cc(OC)c32)cc(OC)c1OC (centres undefined),86.2*,-4.2
Oc1ccc(-c2[nH]ncc2Oc2ccccc2)c(O)c1O,100.0*,-2.4
CC(C)N1CCN(C(=O)c2cc3cn(C(C)C)cc3s2)CC1,22.4,-5.3
COc1ccc(S(=O)(=O)n2c(SCc3cccnc3)nc3ccccc32)cc1,7.0,-3.4
COc1ccc(-c2cc(C(F)(F)F)n3ncc(C(=O)N4CCCC4)c3n2)cc1,-6.0,-7.1
Cc1cc(C)cc(N2CC(C(=O)N3CCCC3)CC2=O)c1 (centres undefined),-1.2,1.8
Clc1ccccc1CN1CCc2nc(Nc3ccc4c(c3)OCCO4)ncc2C1,78.0*,4.1
CC(C)C(=O)N1CCc2ccc(NC(=O)c3ccccc3C(F)(F)F)cc2C1,14.2,88.2*
O=C1N/C(=C/c2ccc(N3CCCC3)cc2)C(=O)N1Cc1ccc([N+](=O)[O-])cc1,16.0,3.3
COc1ccc(C)cc1NC(=O)CCCn1cccc1,0.5,0.9
CCN(C)c1ccc(/C=C2\C(=O)NN(c3cccc(Br)c3)C2=O)cc1,2.0,1.7
SMILES,mHTT CaM bind,Pf apPOL block
Cc1ccc(C)c(N2CCN(C(=O)c3ccc(SCc4cccnc4)c([N+](=O)[O-])c3)CC2)c1,65.0*,-1.3
O=C1NN(c2ccc(Cl)c(Cl)c2)C(=O)/C1=C/c1ccccc1,96.0*,-2.7
CC1=NN(c2ccc(I)cc2)C(=O)/C1=C/c1ccc(N(C)C)cc1,57.0*,-1.3
O=C1S/C(=C\c2ccc3c(c2)OCO3)C(=O)N1CNc1cccc(Br)c1,-5.0,-3.3
O[C@H]1C[C@H](c2ccc(Cl)cc2)N(Cc2cccs2)C[C@@H]1n1cc(-c2ccc(F)cc2)nn1,100.3*,-1.5
CC(C)C(=O)N1CCc2ccc(NS(=O)(=O)Cc3ccc(Cl)cc3)cc2C1,-1.4,93.7*
O=[N+]([O-])c1cccc(/C=C/c2nc(C=Nc3ccccc3)c(O)o2)c1,-2.0,0.6
CC1=CC(C)C(C2OCC(CN3CCCCC3)O2)C(C)C1 (centres undefined),7.0,0.1
O=C(Nc1ccccc1)c1n[nH]n(-c2ccccc2)c1=O,0.0,-11.2
CCn1cnc2c1CN(S(=O)(=O)c1cccc(C#N)c1)CC2,4.5,-1.1
Cc1ccc(-n2[nH]c(C)c(C=Nc3cc([N+](=O)[O-])ccc3Cl)c2=O)cc1,-3.0,37.3
COc1ccc(C2Nc3c(Cl)cccc3C3C=CCC32)cc1[N+](=O)[O-] (centres undefined),52.0*,-3.8
COc1ccccc1-c1nc(C2CCN(C(=O)Cc3ccc(F)cc3)CC2)no1,13.7,-1.7
O=C(NCc1ccc(Cl)cc1)c1ccc(N2CCNC(c3ccccc3)C2)nc1 (centres undefined),16.2,4.9
c1csc(-c2noc(COc3ccc4c(c3)CCC4)n2)c1,-30.9,nt
CCCNS(=O)(=O)c1ccc(F)c(C(=O)Nc2c(C)cc(C)cc2C)c1,-1.0,-18.8
Cc1oc(C(C)(C)C)cc1C(=O)Nc1ccc([N+](=O)[O-])cc1,nt,-2.3
CN1CC(=O)NC(c2ccccc2Cl)C1=O (centres undefined),-6.9,1.3
Cn1c(N2CCC(C(=O)N3CCN(c4ccc(Cl)cc4)CC3)CC2)cc(=O)n(C)c1=O,49.9,-1.1
COC(=O)c1ccccc1NC(=O)N1CCC(C(=O)NCc2csc(C)n2)CC1,-9.6,-1.2
COc1ccc(C(=O)Nc2ccc(I)cc2)cc1OC,-8.1,1.9
Cc1ccccc1NC(=O)C1CCN(c2ncc(-c3ccccc3)cn2)CC1,-6.2,-3.0
COCCN=C1Nc2ccccc2NC12CCCN(C(=O)Cc1cccc(OC)c1)C2 (centres undefined),39.3,-2.9
O=c1oc2c(-c3ccc(Cl)cc3)cc(O)cc2s1,80.0*,0.1
CC(=O)c1ccc(NC(=O)c2cn(C)nc2C)cc1,-15.0,-9.0
SMILES,mHTT CaM bind,Pf apPOL block
Cc1nc(C)c(C(=O)OCc2cc(-c3ccc4c(c3)OCCO4)on2)s1,-12.6,-2.3
CN1CCN(Cc2c(O)ccc3c2OC(=Cc2c[nH]c4ccccc24)C3=O)CC1,-0.9,-9.5
COCC(C)(O)CNC(=O)NCc1ccc(Cl)cc1 (centres undefined),-24.1,-5.1
CC1CCN(S(=O)(=O)c2ccc(C(=O)Nc3nc(-c4ccccn4)cs3)cc2)CC1,98.0*,-2.6
O=C1C(=CC2CCCCC2)CCc2ccccc21,nt,-10.3
CC(C(=O)NCc1ccncc1)N1CCN(c2ccc(Cl)cc2)CC1 (centres undefined),4.3,-3.2
Cc1ccc(CNC(=O)N2CCC(n3c(-c4ccoc4)nc4cccnc43)C2)cc1 (centres undefined),63.8*,0.0
Cc1cc(C)nc(NS(=O)(=O)c2ccc(NS(=O)(=O)c3ccccc3[N+](=O)[O-])cc2)n1,8.2,44.5
CCCn1cc2c3c(cccc31)CN(C(=O)c1ccc(F)cc1)CC2,94.3*,-0.5
O=C1CC[C@@H](O)CCN1CC[C@H](Sc1ccccc1)c1ccccc1,13.6,-4.3
Nc1ccc(Cc2ccc(N)c(O)c2)cc1O,86.7*,59.5*
COc1ccc(OC)c(Nc2ncc3c(n2)CCN(Cc2ccccc2OC)C3)c1,59.4*,-2.5
CCC(C)Nc1nc(-c2ccccc2O)nc2ccccc12 (centres undefined),-85.0,2.9
Cc1cccc(NC(c2ccncc2)c2ccc3cccnc3c2O)n1 (centres undefined),100.0*,1.8
CC1=C(C(=O)Nc2ccccn2)C(c2ccc(N(C)C)cc2)n2ncnc2N1 (centres undefined),4.0,-3.4
